Experimental findings from article PMC4336329 (PLoS ONE, 2015) are described below.

Out of some 310,000 compounds screened, about 14,000 (4.5%) showed an effect of 50% or more. Effects have a minus sign here. What follows is part of a selection rich in strong results, with near analogues and random picks from the rest.
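Further: peak tail current of the secondary pulse compared with the same well before compound.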

The target of this experiment is human ether-à-go-go-related gene (hERG) potassium channel (human, UniProt Q12809). Kind of experiment: primary screen, population patch clamp on CHO cells stably expressing hERG; higher = less effect of the substance.
human ether-à-go-go-related gene (hERG) potassium channel, sequence (Q12809 whole entry, looked up): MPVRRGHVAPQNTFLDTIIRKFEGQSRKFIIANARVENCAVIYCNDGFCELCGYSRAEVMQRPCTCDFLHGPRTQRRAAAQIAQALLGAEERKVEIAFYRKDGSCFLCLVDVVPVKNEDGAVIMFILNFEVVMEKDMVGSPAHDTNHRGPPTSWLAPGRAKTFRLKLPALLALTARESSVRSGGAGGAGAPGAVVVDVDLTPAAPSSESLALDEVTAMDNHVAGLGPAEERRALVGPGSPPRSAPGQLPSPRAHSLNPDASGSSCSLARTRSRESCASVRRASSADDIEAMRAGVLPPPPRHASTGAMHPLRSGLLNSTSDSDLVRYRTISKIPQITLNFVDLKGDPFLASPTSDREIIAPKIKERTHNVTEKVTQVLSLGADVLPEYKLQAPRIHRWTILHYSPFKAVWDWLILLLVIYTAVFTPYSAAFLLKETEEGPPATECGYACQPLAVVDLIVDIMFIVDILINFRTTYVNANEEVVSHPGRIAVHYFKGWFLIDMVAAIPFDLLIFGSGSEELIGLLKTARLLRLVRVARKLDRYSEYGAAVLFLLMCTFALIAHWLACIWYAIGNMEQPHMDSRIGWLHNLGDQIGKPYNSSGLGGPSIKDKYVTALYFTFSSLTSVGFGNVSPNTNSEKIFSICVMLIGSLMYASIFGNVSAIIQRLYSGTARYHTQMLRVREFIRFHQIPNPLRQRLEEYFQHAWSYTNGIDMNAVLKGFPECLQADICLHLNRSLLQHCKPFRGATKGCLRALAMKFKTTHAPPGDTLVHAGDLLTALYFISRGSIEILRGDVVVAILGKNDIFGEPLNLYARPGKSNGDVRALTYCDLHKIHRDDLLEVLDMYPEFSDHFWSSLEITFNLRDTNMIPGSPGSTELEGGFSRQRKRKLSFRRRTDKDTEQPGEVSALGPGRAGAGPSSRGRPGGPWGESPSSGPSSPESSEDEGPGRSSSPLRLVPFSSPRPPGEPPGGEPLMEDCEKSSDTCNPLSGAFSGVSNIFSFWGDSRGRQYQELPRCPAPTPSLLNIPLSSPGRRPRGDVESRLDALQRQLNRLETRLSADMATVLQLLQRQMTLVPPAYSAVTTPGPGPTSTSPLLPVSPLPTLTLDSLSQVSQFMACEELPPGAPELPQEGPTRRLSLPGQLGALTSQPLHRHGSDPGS
`Cc1ccc(S(=O)(=O)N2C(=O)/C(=C3\SC(=S)NC3=O)c3ccccc32)cc1`: the “hERG current change (%, negative = inhibition) at 10uM” value worked out at 10%. As to `NS(=O)(=O)c1ccc(-c2cccc(/C=C3\SC(=O)NC3=O)c2)cc1`, the “hERG current change (%, negative = inhibition) at 10uM” value is reported as 7.87%.

In the case of `O=C(Cc1ccccc1)NCCc1c[nH]c2ccccc12.O=C(O)C(=O)O`, the “hERG current change (%, negative = inhibition) at 10uM” value is recorded as 16.4%. Then `Cc1cc(=O)n2nc(N3CCC(C(=O)NCc4cccc(Cl)c4)CC3)sc2n1`, with -43.7%; and `O=P(O)(CCc1ccccn1)CN1CCOCC1`, with 6.28%; and `CN1CCN(c2ccc([N+](=O)[O-])cc2C(=O)c2ccccc2)CC1`, with -54.2%. Then `O=C(Nc1ccccc1N1CCCC1)c1ccc([N+](=O)[O-])cc1Cl`, with -21.5%. The figure for `O=C(CSc1nnc(-c2ccco2)o1)NC(=O)Cc1ccccc1` is -5.31%; for `CCOc1ccc(C(c2nnnn2C(C)(C)C)N2CCN(C(=O)c3ccco3)CC2)cc1` (centres unmarked) it is -69.3%.

As to `O=C(CO/N=C/c1ccccc1OC(F)F)NCc1ccco1`, the “hERG current change (%, negative = inhibition) at 10uM” value was -5.06%. In the case of `Cc1ccc(S(=O)(=O)N2CCOCC2)cc1NC(=O)CSc1nnc(C2CC2)n1C1CC1`, the “hERG current change (%, negative = inhibition) at 10uM” value is on record as -7.36%. On to `Cc1ccc(NC(=S)NC2CCN(Cc3ccccc3)CC2)c(C)c1`, for which the “hERG current change (%, negative = inhibition) at 10uM” value is reported as -12.9%. The figure for `O=C(CSc1nnc(-c2cccnc2)n1Cc1ccccc1)NCc1ccccc1` is -14.1%; for `CC(=O)c1cc(CN2CCN(Cc3ccc(C)cc3)C(CCO)C2)cs1` (centres unmarked) it is -55%.

Turning to `Cc1noc(C)c1CSCC(=O)OCC(=O)N1CC(=O)Nc2ccccc21`, the “hERG current change (%, negative = inhibition) at 10uM” value is listed as -72.4%. Then `CCn1cc(CN2CCN(Cc3ccccc3)C(CCO)C2)c2ccccc21` (centres unmarked), with -32%; and `Cc1cccc(CNc2ccc(C(CC(N)=O)NC(=O)c3cccc(Br)c3)cc2[N+](=O)[O-])c1` (centres unmarked), with -19.8%; and `O=C(CN1CCOCC1)Nc1cc(Cl)ccc1Cl`, with -32.5%. The figure for `CCC(C(=O)Nc1ccc(C)cc1)c1ccccc1` (centres unmarked) is 19.1%; for `Cl.c1ccc2c(N3CCOCC3)nc(N3CCOCC3)nc2c1` it is -19.4%; for `COC(=O)c1ccc(-n2cc(-c3ccc(OC)cc3)[nH]c2=S)cc1` it is 33.1%. `COc1ccc(N2CCN(C(CNC(=O)c3cccc(Cl)c3)c3cccnc3)CC2)cc1` (centres unmarked): the “hERG current change (%, negative = inhibition) at 10uM” value stood at -38.7%. The figure for `COc1cc2c(cc1OC)C(COc1ccc([N+](=O)[O-])cc1)N(C(C)=O)CC2` (centres unmarked) is -77.4%; for `Cc1cc(OCC(=O)NCc2ccncc2)c2c(C)c(C)c(=O)oc2c1` it is -40.6%; for `O=C(CN1CCCC1)Nc1ccc(Oc2ccc(NC(=O)CN3CCCC3)cc2)cc1` it is 17.3%. As to `CCN(CC)C(=O)C1CCN(CC2CC=CCC2)CC1` (centres unmarked), the “hERG current change (%, negative = inhibition) at 10uM” value is recorded as -0.0716%. The figure for `COc1cccc(CNC(=O)C2CCN(S(=O)(=O)c3ccc(C)cc3)CC2)c1` is -50.4%; for `CC(C)CCNC(=O)NC(=O)CSc1nnc(-c2ccccc2Br)o1` it is -5.73%; for `CN1CCc2c(sc3nc(SCC(=O)NCc4ccco4)n(-c4ccccc4)c(=O)c23)C1` it is -10.6%. Then `O=C(Nc1c(F)cc(F)cc1Br)c1cccnc1`, with 8.61%. With `O=C(NCc1ccccc1)c1c(O)c2ccccc2[nH]c1=O`, the “hERG current change (%, negative = inhibition) at 10uM” value is on record as 15.4%. Regarding `Cc1cc(NC(=O)Nc2ccc(F)cc2)no1`, the “hERG current change (%, negative = inhibition) at 10uM” value turned out to be -8.3%. In the case of `Cc1cnc(CN(C)Cc2c(C(=O)N3CCc4ccccc4C3)nc3ccc(Cl)cn23)[nH]1`, the “hERG current change (%, negative = inhibition) at 10uM” value is recorded as -62.6%. Regarding `CCOC(=O)c1ccc(NC(=O)CN2CCN(c3ccccc3)CC2)cc1`, the “hERG current change (%, negative = inhibition) at 10uM” value was 5.34%. The figure for `COC(=O)C(CSCc1ccccc1)NC(=O)CSc1nc(C)cc(=O)[nH]1` (centres unmarked) is 18.4%; for `CCn1c(=O)c(=O)n(CC)c2cc(S(=O)(=O)Nc3ccc(C)cc3)ccc21` it is 7.02%. Then `CCOC(=O)C(CC)(CCC(=O)O)c1csc(Nc2ccc(C)cc2)n1` (centres unmarked), with 16.5%; and `O=C(CCc1nnc2ccc(NCc3ccccc3)nn12)NC1CCCC1`, with 11.1%; and `CCN(CC)CC(=O)Nc1cc(N(C)C)nc2ccccc12.O=C(O)C(=O)O`, with -35.3%.

As to `Cc1ccc(C(=O)NC(=S)NCCN2CCOCC2)cc1`, the “hERG current change (%, negative = inhibition) at 10uM” value stood at 23.3%.

Consider `CCc1ccc(CN(C)CC(=O)Nc2sccc2C#N)cc1`, for which the “hERG current change (%, negative = inhibition) at 10uM” value was determined as -16.4%.

With `CC(C)Nc1nnc(SCC(=O)/C=C2\N(C)c3ccccc3C2(C)C)s1`, the “hERG current change (%, negative = inhibition) at 10uM” value is on record as -65.1%. Then `O=C(CCNC(=O)c1ccc(Cl)cc1)NCCCN1CCOCC1`, with 4.31%; and `Cc1cccc(C)c1NC(=O)N1C2CCC1CC(O)(c1cccnc1)C2` (centres unmarked), with 20.2%.

Take `Cc1ccc(-n2cccn2)c(CN2CCCC(C(=O)c3sccc3C)C2)c1` (centres unmarked): the “hERG current change (%, negative = inhibition) at 10uM” value was -85.4%. With `F[B-](F)(F)F.O=[N+]([O-])c1ccc2nc(-[n+]3c(-c4ccccc4)cc(-c4ccccc4)cc3-c3ccccc3)[nH]c2c1`, the “hERG current change (%, negative = inhibition) at 10uM” value is -61.8%. Then `O=C1CN(C(=O)COc2ccc(Cl)cc2Cl)c2ccccc2N1`, with 14.2%; and `CCc1nc(NCCN2CCOCC2)c(C#N)c2c1CCCC2`, with -37.2%.

`CCOC(=O)N1CCC(N2C(=O)c3ccc(C(=O)O)cc3C2=O)CC1`: the “hERG current change (%, negative = inhibition) at 10uM” value came out at 9.66%. As to `Br.COc1ccc(/C=N/N(C)C2=NCCN2)c(OC)c1OC`, the “hERG current change (%, negative = inhibition) at 10uM” value is 5.63%. As for `COc1ccc(CNCCCSc2ncccn2)cc1OC.Cl`, the “hERG current change (%, negative = inhibition) at 10uM” value was 11.9%. The figure for `Cc1ccc(OCCn2c(=O)cnc3ccccc32)cc1` is -9.95%.

Take `Cc1ccc(NC(=O)c2ccc(-n3cncn3)c([N+](=O)[O-])c2)cc1`: the “hERG current change (%, negative = inhibition) at 10uM” value worked out at -17.9%. With `CSCCC(NC(=O)c1ccc([N+](=O)[O-])cc1Cl)C(=O)OCC(=O)N(C)C` (centres unmarked), the “hERG current change (%, negative = inhibition) at 10uM” value is reported as -2.34%. The figure for `CC(=O)N1CCN(C(=O)c2ccc(-n3c(C)ccc3C)cc2)CC1` is -1.54%; for `Cc1ccc(Cn2nnc3c(=O)[nH]c(C4CCN(S(=O)(=O)c5ccc(F)cc5)CC4)nc32)cc1` it is 6.62%; for `CCN(Cc1ccc(NC(C)=O)cc1)CC1CCCN(CCc2cccc(OC)c2)C1` (centres unmarked) it is -30.3%. Then `Cc1ccc(CSCC(=O)NCCc2ccccc2)cc1`, with -3.13%; and `Br.CCCCn1c(=N)n(CCOc2ccc(C)cc2)c2ccccc21`, with -73.1%. The figure for `CC(C)N1CCc2c(sc(NC(=O)CCc3ccccc3)c2C(N)=O)C1.Cl` is -57.2%. In the case of `CCOc1ccc(S(=O)(=O)N2CCCCC2)cc1NC(=O)CSCc1c(C)noc1C`, the “hERG current change (%, negative = inhibition) at 10uM” value is recorded as -39.5%.

With `Cc1ccc(-n2cc(CN(C)Cc3nccn3C)c(-c3ccc(F)cc3)n2)cc1`, the “hERG current change (%, negative = inhibition) at 10uM” value is listed as -37.6%. For `COc1ccc(OC)c(CNC(=O)Cn2nc(C)c3c(C)n(-c4ccc(C)cc4)nc3c2=O)c1`, the “hERG current change (%, negative = inhibition) at 10uM” value came to 3.27%. The figure for `O=C(CCN1C(=O)/C(=C/c2ccc(F)cc2)SC1=S)Nc1cc([N+](=O)[O-])ccc1O` is 15%. Then `CN(C)CCCN=Cc1c(O)n(CCc2ccc(F)cc2)c(=O)[nH]c1=O`, with 15.2%; and `CCOc1ccc2[nH]c3c(N4CCN(c5ccccn5)CC4)ncnc3c2c1`, with -59.4%; and `COc1ccc(/C=N/N=C2\SC(CC(=O)O)C(=O)N2c2ccccc2)c(OC)c1` (centres unmarked), with 4.13%. Then `COc1ccc(CN2CCNC(=O)C2CC(=O)NCc2cn[nH]c2-c2ccccc2)c(F)c1` (centres unmarked), with -1.07%; and `COCCNC(=S)N1CCc2cc(OC)c(OC)cc2C1COc1ccc(C(C)C)cc1` (centres unmarked), with 16.7%. As to `Cc1ccc2nc(N3CCC(C(=O)O)CC3)nc(-c3ccccc3)c2c1`, the “hERG current change (%, negative = inhibition) at 10uM” value was -1.95%. Consider `O=C1N=C(N2CCCC2)S/C1=C\c1cn[nH]c1-c1ccccc1`, for which the “hERG current change (%, negative = inhibition) at 10uM” value was determined as -4.48%. Then `COCCN1CC(=O)N2C(c3cccc(OC)c3)c3[nH]c4ccccc4c3C[C@H]2C1=O` (some centres unmarked), with -38.6%; and `OCC1(Cc2ccccc2)CCN(Cc2ccc(C(F)(F)F)cc2)CC1`, with -72.9%; and `O=C(C[n+]1ccc2ccccc2c1)c1ccccc1.[Br-]`, with -22.5%. For `CC(=O)Nc1ccc(S(=O)(=O)NC2=C(N3CCN(C)CC3)C(=O)c3ccccc3C2=O)cc1`, the “hERG current change (%, negative = inhibition) at 10uM” value is recorded as -0.763%. The figure for `CC1(C)Cc2c(cnn2-c2cccc(F)c2)C(NC(=O)c2cc[n+]([O-])cc2)C1` (centres unmarked) is -37.3%; for `CN1C(=O)NC(c2ccccc2)(C(F)(F)F)S/C1=C(/C#N)c1nnc(N2CCOCC2)n1-c1ccccc1` (centres unmarked) it is -30.3%.

`CCN(CC)C(=O)c1cn(-c2cccc(OC)c2)c(=O)c2ccccc12`: the “hERG current change (%, negative = inhibition) at 10uM” value is 9.66%.

`COc1cccc(C2=CC(c3cccs3)n3nnnc3N2)c1` (centres unmarked): the “hERG current change (%, negative = inhibition) at 10uM” value is 14.5%. The figure for `CC(/C=C/c1cccc([N+](=O)[O-])c1)=N/NC(=O)c1cccnc1` is -22.7%; for `CCOc1ccc(C(c2nnnn2Cc2ccccc2)N2CCN(C(=O)c3ccco3)CC2)cc1.Cl` (centres unmarked) it is -57%. The figure for `O=C(c1cccc([N+](=O)[O-])c1)c1ccc2c(c1)OCCOCCOCCOCCO2` is -69.8%. With `OC(C#CCN1CCCC1)(c1ccccc1)c1ccccc1`, the “hERG current change (%, negative = inhibition) at 10uM” value is on record as -28.8%. On to `Cc1ccc(-n2nnnc2SCC(=O)c2c(N)n(C3CC3)c(=O)[nH]c2=O)c(C)c1`, for which the “hERG current change (%, negative = inhibition) at 10uM” value is given as -4.23%. With `C=C(C)COc1ccc(-c2nc(N)ncc2-c2ccccc2OC)c(O)c1`, the “hERG current change (%, negative = inhibition) at 10uM” value is given as -31.6%. Then `CCOc1ccc(N/C(N)=N/c2nc(C)cc(C)n2)cc1`, with -46.5%.
